Shown are actives, neighbours in structure and some others; about 19% of the full set was active somewhere.
TDP1 cell CPT – DT40-hTDP1 cell growth loss with CPT. chicken DT40 Tdp1-/-;hTDP1 cells + 20 nM CPT, ATP luminescence, 48 h. Potency, µM (highest dose often 46.2 µM), for the others: at the top dose activity change, negative = growth inhibition, most hits filed as inhibitors. 12% of 420,000 active. AID 686979; note: potency is the fitted concentration of half-maximal effect; nearly all actives have a fitted effect of over 55% in size
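Chicken DT40 Tdp1-/- cells stably complemented with human TDP1 were seeded at 400 cells/well in medium containing 20 nM camptothecin, exposed to pin-transferred compounds, and grown at 37 °C for at least 48 hr. Viability was read as ATP luminescence.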
HT1080 IDH1KD tx – toxicity to HT-1080 IDH1 knockdown cells (counter line); HT-1080 IDH1 knockdown viability, ATP luminescence, 48 h; Potency, µM (series often up to 46.1 µM), inactives show top-dose activity, negative = toxicity, most hits filed as cytotoxic; 2% of 360,000 active;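 note: potency is the fitted concentration of half-maximal effect; 0% = DMSO wells and -100% = cell-free medium wells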
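Cytotoxicity counter-line: IDH1KD HT-1080, 48 h, CellTiter-Glo. Curves classed by r2, magnitude and activity.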
IL1B secr inh – blocks inflammasome-driven IL-1 beta release | THP-1 LPS/ATP IL-1B secretion, AlphaLISA, 16 h; active compounds read low | activity change, % at 57.5 µM | 4.7% of 360,000 active | AID 743279; in the data active = activity change below about -50%; inconclusive = mostly about -30% to -49%
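Secreted IL-1B measured by AlphaLISA bead assay after 16 h compound exposure of THP-1 cells; compounds (final up to 57.5 uM) added 1 h before LPS (250 ng/mL) and ATP (1.25 mM) stimulation; lower signal means less secretion.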
DT40 TDP1 no CPT – qHTS for Inhibitors of human tyrosyl-DNA phosphodiesterase 1 (TDP1): qHTS in cells in absence of CPT; DT40 Tdp1-/- hTDP1 cells, no CPT, ATP luminescence, 48 h; Potency, µM (highest dose often 46.2 µM), for the others: top-dose activity change, negative = growth inhibition, most hits filed as inhibitors; 15% of 420,000 active; AID 686978, 2013; note: potency is the fitted concentration of half-maximal effect; nearly all actives have a fitted effect of over 55% in size
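Growth kinetics read by CellTiter-Glo luminescence after ≥48 hr at 37 °C. Cells: DT40 Tdp1-/- stably carrying human TDP1, 400 per well, compound exposure in the absence of CPT (DMSO vehicle).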
HT1080-NT tox – kills 2HG-producing HT-1080-NT fibrosarcoma cells; HT-1080-NT fibrosarcoma viability, CellTiter-Glo ATP luminescence, 48 h; Potency, µM (doses to about 46.1 µM), without a hit: at the highest dose activity, negative = less viability, most hits filed as cytotoxic; 1.6% of 360,000 active; AID 686970;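 note: NT is the 2HG producing partner of a matched IDH1 knockdown line; potency is the fitted concentration of half-maximal effect; 0% = DMSO-treated cells and -100% = media-only wells without cells; nearly all actives have a fitted effect of over 55% in size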
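Luminescent CellTiter-Glo readout after 48 hours of compound exposure at 37 degrees C defined viability of HT-1080-NT cells. Activity was normalized to DMSO wells and cell-free media wells; concentration-response curves were fitted and assigned curve classes.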
Numbers without * were called inactive; ? = inconclusive; nt = not tested or not shown; [ ] = another dose, or the depositor's remark. Unless noted, calls come from the whole dose curve; as a rule, active = well fitted curve in the direction sought with a large enough effect; inconclusive = small, poorly fitted or top-dose-only effect, or another doubt; inactive = no such curve, though single readings can be large; an effect the other way counts as inactive or inconclusive. Unless noted, % is set by controls: 0 for no effect and ±100 for the full control effect.

SMILES | TDP1 cell CPT | HT1080 IDH1KD tx | IL1B secr inh | DT40 TDP1 no CPT | HT1080-NT tox
Cc1cc2cc(CNC(=O)c3ccc(Br)o3)ccc2[nH]1 | ? | 2% | -15 | ? | 0%
Cc1ccn2cc(-c3cccc(S(=O)(=O)N4CCCCC4)c3)nc2c1 | -25% | -2% | -29 | -21% | -13%
CCN(CCn1cccn1)C(=O)c1ccc(OC2CCN(C(=O)CCOC)CC2)cc1 | -19% | -1% | 3 | 0% | -1%
CCCOc1ccc(C(=O)NCC(c2cccs2)N(C)C)cc1OC (stereo unspecified) | ? | -3% | -1 | -11% | 3%
CC(=O)c1cccc(NC(=O)c2c(F)c(F)c(F)c(F)c2F)c1 | ? | -8% | -29 | 29µM* | -2%
CCN(CC)c1ccc(/C=N/N=C(N)N)c(O)c1 | 0.65µM* | 1.6µM* | 0 | 0.65µM* | 1µM*
Cc1cccc(C(=O)Nc2c(C(=O)NCc3ccc(Cl)cc3)sc3nc(C)cc(C)c23)c1 | 16µM* | nt | nt | 26µM* | nt
Cn1c(-c2ccccc2)c(Sc2ccccc2)c2cc(-c3ccc4cc[nH]c4c3)ccc21 | ? | 4% | 35 | 23µM* | 14%
CCCCc1ccc(NC(=O)N[C@H](C(=O)O)C(C)C)cc1 | 16µM* | 7% | 19 | 7.3µM* | 5%
CCc1cccc2cc3c(N)c(C(=O)Nc4ccc(S(=O)(=O)N5CCCC5)cc4)sc3nc12 | ? | -27% | -15 | 8.2µM* | -17%
Cn1ccnc1SCC(=O)N1CCc2ccccc21 | 2% | 15% | -3 | 16% | 0%
COC(=O)c1ccc2c(=O)n(-c3ccccc3F)c(=S)[nH]c2c1 | -28% | -1% | 61 | -25% | 0%
Cc1ccc2cc(CCNC(=O)c3ccc(C)c([N+](=O)[O-])c3)c(=O)[nH]c2c1 | 21µM* | -4% | -21 | ? | -3%
CCCOc1ccccc1OCC(=O)Nc1ccc(S(=O)(=O)N2CCCC2)cc1 | ? | 1% | 1 | 16µM* | -9%
O=C(NC1CCCCCC1)c1ccc(=O)n(Cc2ccccc2)n1 | ? | 12% | 0 | ? | 10%
Nc1ccc2cc3ccccc3cc2c1 | ? | -4% | -13 | ? | 5%
Cc1cc2c(cc1C)CSC(c1ccccc1O)SC2 | ? | ? | -15 | ? | ?
Cc1ccc(-c2n[nH]c(=O)c3ccccc23)cc1N | ? | ? | 21 | -23% | -25%
O=C(Cn1nc(Cl)nc1Cl)c1ccccc1 | ? | -6% | -10 | 15µM* | -19%
O=C(Nc1c(C(=O)N2CCN(c3ccccc3F)CC2)oc2ccccc12)c1ccc(Br)o1 | 18µM* | nt | nt | ? | nt
Cc1ccc(NS(=O)(=O)N(C)C)cc1 | 5% | 15% | 29 | -27% | 10%
COc1ccc(S(=O)(=O)N/N=c2\oc3c(OC)cccc3cc2S(=O)(=O)c2ccc(C)cc2)cc1OC | -25% | -13% | -54* | -16% | -20%
Cc1ccc2c(c1)c1cccc3c1n2CCN3CCC(N)=O | -7% | -22% | -18 | -18% | -2%
Cc1c(N=Cc2c(O)n(Cc3ccco3)c(=O)c3ccccc23)c(=O)n(-c2ccccc2)n1C | 21µM* | 1%[9.24 µM] | 5 | ? | -23%
CCOc1ccc(NC(=O)c2ccc3nccnc3c2)cc1 | ? | -7% | 10 | ? | 0%
